Measured values reported in PubChem BioAssay AID1159580 (chemical genetic matrix, 2015).
Several values for one entry are separate records, joined by “and”; a condition that tells them apart may be missing. Equal entries are not always repeated. The whole screen tested about 5,500 compounds, of which about 2,000 (36%) were called active. Roughly 18% stayed inconclusive and do not appear here. Rule as the data show it: active = normalized growth mostly below about 0.91 (no sharp cut-off); inconclusive = no clear call, values can overlap the other calls; inactive = mostly above about 0.92. Some of the results follow.

Experiment: chemical genetic growth profiling, strain panel (AID 1159580);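 also: tested at 20 µM; growth read once vehicle control cultures reached saturation at 30 °C; 1 = growth at the plate median or of vehicle wells; lower values mean less growth of the strain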
Details: S. cerevisiae deletion strains, growth OD

Measured: normalized growth

C=C(C)C1Cc2c(ccc3c(=O)c4c(oc23)COc2cc(OC)c(OC)cc2-4)O1 (stereo unspecified)
inactive: locus YAL021C, strain ccr4, stronger effect = lower value 1.01 | locus YAL026C, strain drs2, stronger effect = lower value 0.999 | locus YAL030W, strain snc1, stronger effect = lower value 0.987 | locus YBL061C, strain skt5, stronger effect = lower value 0.999 | locus YBR009C, strain hhf1, stronger effect = lower value 1 | locus YBR021W, strain FUR4, stronger effect = lower value 1.05 | locus YBR023C, strain chs3, stronger effect = lower value 0.998 | locus YBR171W, strain sec66, stronger effect = lower value 0.99 | locus YBR229C, strain ROT2, stronger effect = lower value 1 | locus YBR231C, strain swc5, stronger effect = lower value 1.01 | locus YBR279W, strain paf1, stronger effect = lower value 1 | locus YCL011C, strain gbp2, stronger effect = lower value 0.989 | locus YCL016C, strain dcc1, stronger effect = lower value 0.995 | locus YCL029C, strain bik1, stronger effect = lower value 1 | locus YCL061C, strain MRC1, stronger effect = lower value 0.996 | locus YCL069W, strain vba3, stronger effect = lower value 0.999 | locus YCR088W, strain abp1, stronger effect = lower value 0.996 | locus YDL005C, strain med2, stronger effect = lower value 0.997 | locus YDL035C, strain GPR1, stronger effect = lower value 1.04 | locus YDL040C, strain nat1, stronger effect = lower value 0.991 | locus YDL074C, strain BRE1, stronger effect = lower value 1.04 | locus YDL101C, strain DUN1, stronger effect = lower value 0.994 | locus YDL134C, strain PPH21, stronger effect = lower value 1.01 | locus YDL185W, strain tfp1, stronger effect = lower value 0.956 | locus YDL192W, strain arf1, stronger effect = lower value 1.03 | locus YDR001C, strain nth1, stronger effect = lower value 1 | locus YDR069C, strain doa4, stronger effect = lower value 1 | locus YDR101C, strain arx1, stronger effect = lower value 1.04 | locus YDR137W, strain rgp1, stronger effect = lower value 0.926 | locus YDR150W, strain NUM1, stronger effect = lower value 0.989 | locus YDR159W, strain sac3, stronger effect = lower value 1.01 | locus YDR162C, strain NBP2, stronger effect = lower value 1.04 | locus YDR195W, strain ref2 0.998 | locus YDR297W, strain sur2, stronger effect = lower value 0.995 | locus YDR318W, strain mcm21, stronger effect = lower value 1.01 | locus YDR334W, strain swr1, stronger effect = lower value 0.982 | locus YDR335W, strain msn5, stronger effect = lower value 1 | locus YDR388W, stronger effect = lower value 0.997 | locus YDR392W, strain spt3, stronger effect = lower value 0.982 | locus YDR502C, strain sam2, stronger effect = lower value 1.01 | locus YEL003W, strain gim4, stronger effect = lower value 0.991 | locus YEL037C, strain rad23, stronger effect = lower value 0.997 | locus YEL061C, strain CIN8 (second series), stronger effect = lower value 1 | locus YEL061C, strain CIN8, stronger effect = lower value 1 | locus YER015W, strain faa2, stronger effect = lower value 1 | locus YER016W, strain bim1, stronger effect = lower value 0.994 | locus YER110C, stronger effect = lower value 1 | locus YER111C, strain swi4, stronger effect = lower value 1.01 | locus YER155C, strain BEM2 (second series), stronger effect = lower value 1.01 | locus YER155C, strain BEM2, stronger effect = lower value 0.99 | locus YER167W, strain BCK2, stronger effect = lower value 0.988 | locus YFR010W, strain ubp6, stronger effect = lower value 0.988 | locus YGL078C, strain dbp3, stronger effect = lower value 0.987 | locus YGL086W, strain mad1, stronger effect = lower value 0.995 | locus YGL167C, strain pmr1, stronger effect = lower value 1.01 | locus YGL173C, strain kem1, stronger effect = lower value 0.996 | locus YGL227W, strain vid30, stronger effect = lower value 1.01 | locus YGL240W, strain doc1, stronger effect = lower value 1.01 | locus YGL248W, strain PDE1, stronger effect = lower value 0.999 | locus YGL253W, strain hxk2, stronger effect = lower value 1 | locus YGR135W, strain pre9, stronger effect = lower value 0.983 | locus YGR229C, strain SMI1, stronger effect = lower value 0.988 | locus YGR252W, strain gcn5, stronger effect = lower value 1.06 | locus YHR013C, strain ard1, stronger effect = lower value 1.01 | locus YHR027C, strain rpn1, stronger effect = lower value 0.99 | locus YHR030C, strain SLT2, stronger effect = lower value 0.973 and 1.01 | locus YHR079C, strain IRE1 (second series), stronger effect = lower value 1 | locus YHR079C, strain IRE1, stronger effect = lower value 1.06 | locus YHR094C, strain hxt1, stronger effect = lower value 0.979 | locus YHR129C, strain ARP1, stronger effect = lower value 1.01 | locus YHR142W, strain chs7, stronger effect = lower value 1.01 | locus YHR200W, strain rpn10, stronger effect = lower value 1.01 | locus YIL066C, strain RNR3, stronger effect = lower value 1 | locus YIL073C, strain SPO22, stronger effect = lower value 0.927 | locus YIL125W, strain kgd1, stronger effect = lower value 0.998 | locus YIR030C, strain dcg1, stronger effect = lower value 0.999 | locus YJL092W, strain hpr5, stronger effect = lower value 0.993 | locus YJL095W, strain BCK1 (second series), stronger effect = lower value 0.998 | locus YJL095W, strain BCK1, stronger effect = lower value 1.03 and 1.01 | locus YJL115W, strain asf1, stronger effect = lower value 0.974 | locus YJL129C, strain trk1, stronger effect = lower value 0.993 | locus YJL134W, strain LCB3, stronger effect = lower value 0.998 | locus YJL154C, strain vps35, stronger effect = lower value 0.99 | locus YJL164C, strain tpk1, stronger effect = lower value 1 | locus YJL166W, strain qcr8, stronger effect = lower value 1.01 | locus YJL168C, strain set2, stronger effect = lower value 0.998 | locus YJL187C, strain SWE1 (second series), stronger effect = lower value 0.995 | locus YJL187C, strain SWE1, stronger effect = lower value 1.01 | locus YJR043C, strain POL32, stronger effect = lower value 1.04 | locus YJR066W, strain TOR1, stronger effect = lower value 0.986 | locus YKL009W, strain mrt4, stronger effect = lower value 1 | locus YKL068W, stronger effect = lower value 0.982 | locus YKL085W, strain MDH1 (second series), stronger effect = lower value 0.997 | locus YKL085W, strain MDH1, stronger effect = lower value 0.997 | locus YKL160W, strain elf1, stronger effect = lower value 1.01 | locus YKL190W, strain CNB1, stronger effect = lower value 0.992 | locus YKR001C, strain vps1, stronger effect = lower value 1.03 | locus YKR026C, strain gcn3, stronger effect = lower value 0.999 | locus YKR091W, strain srl3, stronger effect = lower value 0.999 | locus YLL001W, strain dnm1, stronger effect = lower value 0.995 | locus YLL026W, stronger effect = lower value 0.993 | locus YLL041C, strain sdh2, stronger effect = lower value 0.978 | locus YLR027C, strain aat2, stronger effect = lower value 0.986 | locus YLR039C, strain RIC1, stronger effect = lower value 0.99 | locus YLR058C, strain SHM2, stronger effect = lower value 1.02 | locus YLR102C, strain apc9, stronger effect = lower value 0.993 | locus YLR113W, strain HOG1, stronger effect = lower value 0.992 | locus YLR221C, strain rsa3, stronger effect = lower value 1 | locus YLR258W, strain gsy2, stronger effect = lower value 0.991 | locus YLR262C, strain YPT6 (second series), stronger effect = lower value 1 | locus YLR262C, strain YPT6, stronger effect = lower value 0.969 | locus YLR268W, strain sec22, stronger effect = lower value 1.04 | locus YLR320W, strain mms22, stronger effect = lower value 1.02 | locus YLR330W, strain CHS5, stronger effect = lower value 1 | locus YLR342W, strain FKS1 (second series), stronger effect = lower value 1.06 | locus YLR342W, strain FKS1, stronger effect = lower value 1 | locus YLR357W, strain rsc2, stronger effect = lower value 1.02 | locus YLR370C, strain arc18, stronger effect = lower value 1.01 | locus YLR371W, strain rom2, stronger effect = lower value 0.98 | locus YLR384C, strain iki3, stronger effect = lower value 1 | locus YLR418C, strain cdc73, stronger effect = lower value 1.05 | locus YML016C, strain PPZ1, stronger effect = lower value 0.999 | locus YML032C, strain rad52, stronger effect = lower value 1.01 | locus YML120C, strain ndi1, stronger effect = lower value 1.01 | locus YML124C, strain tub3, stronger effect = lower value 0.992 | locus YMR058W, strain fet3, stronger effect = lower value 1 | locus YMR078C, strain ctf18, stronger effect = lower value 0.998 | locus YMR125W, strain sto1, stronger effect = lower value 0.998 | locus YMR129W, stronger effect = lower value 0.996 | locus YMR205C, strain PFK2, stronger effect = lower value 1.02 | locus YMR223W, strain ubp8, stronger effect = lower value 1.01 | locus YMR231W, strain pep5, stronger effect = lower value 0.996 | locus YMR307W, strain GAS1, stronger effect = lower value 1.18 | locus YNL067W, strain RPL9B, stronger effect = lower value 0.984 | locus YNL071W, strain lat1, stronger effect = lower value 0.981 | locus YNL153C, strain GIM3, stronger effect = lower value 0.991 | locus YNL183C, strain NPR1, stronger effect = lower value 0.988 | locus YNL209W, strain ssb2, stronger effect = lower value 0.999 | locus YNL233W, strain BNI4, stronger effect = lower value 1.03 | locus YNL248C, strain rpa49, stronger effect = lower value 0.991 | locus YNL250W, strain rad50, stronger effect = lower value 0.962 | locus YNL271C, strain bni1, stronger effect = lower value 0.99 | locus YNL298W, strain CLA4, stronger effect = lower value 1 | locus YNL307C, strain MCK1, stronger effect = lower value 0.993 | locus YNL322C, strain KRE1 (second series), stronger effect = lower value 1 | locus YNL322C, strain KRE1, stronger effect = lower value 0.999 | locus YNR049C, strain mso1, stronger effect = lower value 1 | locus YNR052C, strain pop2, stronger effect = lower value 0.991 | locus YOL012C, strain htz1 1.59 | locus YOL147C, strain pex11, stronger effect = lower value 0.992 | locus YOR001W, strain rrp6, stronger effect = lower value 0.99 | locus YOR061W, strain CKA2, stronger effect = lower value 1 | locus YOR069W, strain VPS5, stronger effect = lower value 0.996 | locus YOR070C, strain gyp1, stronger effect = lower value 0.99 | locus YOR080W, strain dia2, stronger effect = lower value 1 | locus YOR083W, strain WHI5, stronger effect = lower value 1.01 | locus YOR106W, strain vam3, stronger effect = lower value 1.02 | locus YOR136W, strain idh2, stronger effect = lower value 1 | locus YOR144C, strain elg1, stronger effect = lower value 0.999 | locus YOR184W, strain ser1, stronger effect = lower value 1.07 | locus YOR231W, strain MKK1, stronger effect = lower value 1.03 | locus YOR265W, strain rbl2, stronger effect = lower value 0.993 | locus YOR270C, strain vph1, stronger effect = lower value 1 | locus YOR290C, strain snf2, stronger effect = lower value 0.998 | locus YOR316C, strain cot1, stronger effect = lower value 0.982 | locus YPL051W, strain arl3, stronger effect = lower value 1.01 | locus YPL078C, strain atp4, stronger effect = lower value 1.01 | locus YPL106C, strain sse1, stronger effect = lower value 0.992 | locus YPL240C, strain hsp82, stronger effect = lower value 0.976 | locus YPL241C, strain CIN2, stronger effect = lower value 0.991 | locus YPL256C, strain CLN2, stronger effect = lower value 1.03 | locus YPR119W, strain clb2, stronger effect = lower value 0.988 | locus YPR141C, strain kar3, stronger effect = lower value 0.974 | locus YPR163C, strain tif3, stronger effect = lower value 0.974 | locus YPR167C, strain met16, stronger effect = lower value 1.01 | strain wtn01, stronger effect = lower value 1.03
